Reference: the supplement of paper PMC11732987, “Enantioselective OTUD7B fragment discovery through chemoproteomics screening and high-throughput optimisation” (Communications Chemistry, 2025)

Tests used:
Test in all cases: log2 ratio of Biotin-Ahx-Ub-VS probe labelling (fragment/DMSO); higher = less target engagement (more negative = stronger competition), active = hit call of the paper (q ≤ 0.05, log2 ratio ≤ -1)
Conditions in all cases: compound concentration: 200 uM; treatment time: 3 h
[1] = target: T1, OTUD6B (UniProt Q8N6M0)
T1 sequence (whole entry): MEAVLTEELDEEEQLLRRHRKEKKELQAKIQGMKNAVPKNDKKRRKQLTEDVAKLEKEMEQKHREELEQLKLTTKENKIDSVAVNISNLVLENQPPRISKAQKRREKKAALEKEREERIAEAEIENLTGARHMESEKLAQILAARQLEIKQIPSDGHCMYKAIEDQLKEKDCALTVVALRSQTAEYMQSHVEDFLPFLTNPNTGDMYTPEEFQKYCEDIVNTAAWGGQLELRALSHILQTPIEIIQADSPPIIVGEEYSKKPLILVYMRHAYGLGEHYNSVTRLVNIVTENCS
Outline: (§1)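 Using Biotin-Ahx-Ub-VS at 0.5 µM final for 1 h, DUBs were labelled in HEK293T lysate (495 µg per sample) that had first been treated in triplicate with fragment at 200 µM or vehicle for 3 h. NeutrAvidin enrichment, LysC and trypsin digestion and diaPASEF LC-MS/MS followed. Spectronaut label-free quantities were global-median-normalised. Values are average log2 fragment/vehicle ratios by unpaired t-test, using proteins with ≥2 unique peptides.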

[2] = target: T2, OTUD7B (UniProt Q6GQQ9)
T2 sequence (whole entry): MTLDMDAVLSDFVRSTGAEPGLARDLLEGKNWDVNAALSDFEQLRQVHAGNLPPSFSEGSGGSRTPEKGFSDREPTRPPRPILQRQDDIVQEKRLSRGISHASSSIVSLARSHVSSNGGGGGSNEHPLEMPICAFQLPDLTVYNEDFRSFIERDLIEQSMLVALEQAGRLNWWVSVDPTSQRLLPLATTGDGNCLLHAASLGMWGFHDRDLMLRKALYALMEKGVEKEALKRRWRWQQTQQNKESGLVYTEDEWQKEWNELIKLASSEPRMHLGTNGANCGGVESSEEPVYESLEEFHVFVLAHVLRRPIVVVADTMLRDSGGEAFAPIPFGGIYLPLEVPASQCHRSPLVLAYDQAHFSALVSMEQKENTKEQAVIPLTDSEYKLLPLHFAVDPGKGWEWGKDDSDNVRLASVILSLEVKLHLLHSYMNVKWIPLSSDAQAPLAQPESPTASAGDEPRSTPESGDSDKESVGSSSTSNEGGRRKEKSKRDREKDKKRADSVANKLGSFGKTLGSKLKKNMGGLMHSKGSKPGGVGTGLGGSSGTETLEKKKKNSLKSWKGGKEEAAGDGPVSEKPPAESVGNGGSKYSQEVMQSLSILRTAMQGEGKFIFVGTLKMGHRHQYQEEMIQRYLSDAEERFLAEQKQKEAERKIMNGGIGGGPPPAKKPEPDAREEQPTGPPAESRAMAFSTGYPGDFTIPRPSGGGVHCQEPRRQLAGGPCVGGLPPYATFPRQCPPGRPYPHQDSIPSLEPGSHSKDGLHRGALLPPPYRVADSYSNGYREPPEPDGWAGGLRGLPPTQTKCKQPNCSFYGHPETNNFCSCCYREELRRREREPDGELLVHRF
Outline: as §1

[3] = target: PRPF8 (UniProt Q6P2Q9)
Outline: as §1

[4] = target: T3, PSMD7 (UniProt P51665)
T3 sequence (whole entry): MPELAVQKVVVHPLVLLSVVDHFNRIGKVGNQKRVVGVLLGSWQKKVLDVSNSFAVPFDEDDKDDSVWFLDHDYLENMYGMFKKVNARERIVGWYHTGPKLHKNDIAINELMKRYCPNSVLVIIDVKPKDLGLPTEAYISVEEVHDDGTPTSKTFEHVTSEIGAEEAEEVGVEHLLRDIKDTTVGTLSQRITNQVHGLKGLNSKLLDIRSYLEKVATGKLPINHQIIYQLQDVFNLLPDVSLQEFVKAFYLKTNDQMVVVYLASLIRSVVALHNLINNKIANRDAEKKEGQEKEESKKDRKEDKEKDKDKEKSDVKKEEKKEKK
Outline: as §1

[5] = target: UCHL1 (UniProt P09936)
Outline: as §1

[6] = target: T4, UCHL3 (UniProt P15374)
T4 sequence (whole entry): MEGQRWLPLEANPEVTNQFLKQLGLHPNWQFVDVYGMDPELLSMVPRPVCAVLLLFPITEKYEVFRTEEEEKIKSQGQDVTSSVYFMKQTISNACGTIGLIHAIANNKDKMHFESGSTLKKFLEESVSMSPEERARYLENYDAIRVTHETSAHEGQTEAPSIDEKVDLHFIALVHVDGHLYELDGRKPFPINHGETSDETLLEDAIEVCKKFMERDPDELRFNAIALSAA
Outline: as §1

[7] = target: T5, UCHL5 (UniProt Q9Y5K5)
T5 sequence (whole entry): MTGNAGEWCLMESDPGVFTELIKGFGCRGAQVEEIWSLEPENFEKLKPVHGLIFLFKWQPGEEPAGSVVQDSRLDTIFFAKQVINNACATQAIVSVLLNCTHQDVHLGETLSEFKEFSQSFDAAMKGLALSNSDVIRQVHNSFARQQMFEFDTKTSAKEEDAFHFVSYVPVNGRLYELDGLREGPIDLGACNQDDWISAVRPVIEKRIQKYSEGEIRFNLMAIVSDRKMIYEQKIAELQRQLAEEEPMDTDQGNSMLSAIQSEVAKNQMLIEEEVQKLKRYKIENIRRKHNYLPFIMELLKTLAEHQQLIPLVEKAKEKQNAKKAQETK
Outline: as §1

[8] = target: USP10 (UniProt Q14694)
Outline: as §1

[9] = target: T6, USP15 (UniProt Q9Y4E8)
T6 sequence (whole entry): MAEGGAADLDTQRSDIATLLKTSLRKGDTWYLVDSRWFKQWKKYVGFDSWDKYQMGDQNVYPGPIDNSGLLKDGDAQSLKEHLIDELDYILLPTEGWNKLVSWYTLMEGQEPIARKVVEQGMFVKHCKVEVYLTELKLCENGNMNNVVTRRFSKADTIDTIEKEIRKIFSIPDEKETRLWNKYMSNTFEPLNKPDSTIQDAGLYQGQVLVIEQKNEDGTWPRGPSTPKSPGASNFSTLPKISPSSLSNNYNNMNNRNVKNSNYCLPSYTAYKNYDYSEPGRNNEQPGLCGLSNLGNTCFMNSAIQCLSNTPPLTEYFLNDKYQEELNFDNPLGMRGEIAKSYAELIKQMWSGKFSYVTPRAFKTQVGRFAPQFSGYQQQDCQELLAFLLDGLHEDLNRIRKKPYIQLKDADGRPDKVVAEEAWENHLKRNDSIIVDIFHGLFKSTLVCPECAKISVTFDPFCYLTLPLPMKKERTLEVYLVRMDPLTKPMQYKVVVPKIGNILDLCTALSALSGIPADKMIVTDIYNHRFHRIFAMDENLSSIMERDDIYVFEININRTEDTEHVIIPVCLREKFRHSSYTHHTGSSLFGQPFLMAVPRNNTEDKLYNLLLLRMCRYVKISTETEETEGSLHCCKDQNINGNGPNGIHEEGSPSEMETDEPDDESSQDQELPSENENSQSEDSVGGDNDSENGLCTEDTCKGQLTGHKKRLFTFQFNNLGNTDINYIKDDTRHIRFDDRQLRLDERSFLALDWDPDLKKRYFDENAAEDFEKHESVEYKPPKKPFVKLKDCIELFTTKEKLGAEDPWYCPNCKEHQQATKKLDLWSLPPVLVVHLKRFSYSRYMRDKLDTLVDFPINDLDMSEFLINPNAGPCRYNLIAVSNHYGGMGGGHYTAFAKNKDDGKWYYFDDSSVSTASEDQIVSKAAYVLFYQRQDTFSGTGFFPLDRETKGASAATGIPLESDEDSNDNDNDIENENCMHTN
Outline: as §1

[10] = target: USP16 (UniProt Q9Y5T5)
Outline: as §1

Measured: log2 ratio of Biotin-Ahx-Ub-VS probe labelling

Chain of USP10 (Q14694 whole entry): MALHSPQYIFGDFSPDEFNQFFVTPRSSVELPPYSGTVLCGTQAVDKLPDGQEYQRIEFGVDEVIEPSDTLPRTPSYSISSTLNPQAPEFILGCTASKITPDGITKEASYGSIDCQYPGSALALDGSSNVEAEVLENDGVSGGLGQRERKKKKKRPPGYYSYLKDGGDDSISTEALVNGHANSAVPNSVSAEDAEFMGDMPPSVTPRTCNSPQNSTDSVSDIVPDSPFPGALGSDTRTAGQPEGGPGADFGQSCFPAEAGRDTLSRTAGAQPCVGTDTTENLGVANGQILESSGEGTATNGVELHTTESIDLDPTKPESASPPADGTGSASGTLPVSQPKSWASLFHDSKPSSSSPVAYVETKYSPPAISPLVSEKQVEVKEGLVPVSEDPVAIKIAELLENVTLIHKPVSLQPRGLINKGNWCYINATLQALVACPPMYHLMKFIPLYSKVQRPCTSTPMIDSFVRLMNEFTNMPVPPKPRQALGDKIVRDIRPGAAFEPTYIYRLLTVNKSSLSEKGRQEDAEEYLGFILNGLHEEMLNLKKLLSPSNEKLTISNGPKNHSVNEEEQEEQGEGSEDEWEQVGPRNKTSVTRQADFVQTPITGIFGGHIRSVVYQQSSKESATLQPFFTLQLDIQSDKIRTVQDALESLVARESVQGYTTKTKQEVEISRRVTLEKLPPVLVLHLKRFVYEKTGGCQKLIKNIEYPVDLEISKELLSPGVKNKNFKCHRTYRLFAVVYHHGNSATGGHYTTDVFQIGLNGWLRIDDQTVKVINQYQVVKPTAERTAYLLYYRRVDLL
Chain of UCHL1 (P09936 whole entry, looked up): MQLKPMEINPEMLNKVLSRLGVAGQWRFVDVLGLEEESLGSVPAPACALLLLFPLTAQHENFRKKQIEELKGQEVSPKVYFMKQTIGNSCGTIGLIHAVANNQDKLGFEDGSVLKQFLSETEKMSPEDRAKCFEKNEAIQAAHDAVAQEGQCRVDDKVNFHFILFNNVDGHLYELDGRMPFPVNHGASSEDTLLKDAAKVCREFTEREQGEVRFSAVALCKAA
Chain of USP16 (Q9Y5T5 whole entry, looked up): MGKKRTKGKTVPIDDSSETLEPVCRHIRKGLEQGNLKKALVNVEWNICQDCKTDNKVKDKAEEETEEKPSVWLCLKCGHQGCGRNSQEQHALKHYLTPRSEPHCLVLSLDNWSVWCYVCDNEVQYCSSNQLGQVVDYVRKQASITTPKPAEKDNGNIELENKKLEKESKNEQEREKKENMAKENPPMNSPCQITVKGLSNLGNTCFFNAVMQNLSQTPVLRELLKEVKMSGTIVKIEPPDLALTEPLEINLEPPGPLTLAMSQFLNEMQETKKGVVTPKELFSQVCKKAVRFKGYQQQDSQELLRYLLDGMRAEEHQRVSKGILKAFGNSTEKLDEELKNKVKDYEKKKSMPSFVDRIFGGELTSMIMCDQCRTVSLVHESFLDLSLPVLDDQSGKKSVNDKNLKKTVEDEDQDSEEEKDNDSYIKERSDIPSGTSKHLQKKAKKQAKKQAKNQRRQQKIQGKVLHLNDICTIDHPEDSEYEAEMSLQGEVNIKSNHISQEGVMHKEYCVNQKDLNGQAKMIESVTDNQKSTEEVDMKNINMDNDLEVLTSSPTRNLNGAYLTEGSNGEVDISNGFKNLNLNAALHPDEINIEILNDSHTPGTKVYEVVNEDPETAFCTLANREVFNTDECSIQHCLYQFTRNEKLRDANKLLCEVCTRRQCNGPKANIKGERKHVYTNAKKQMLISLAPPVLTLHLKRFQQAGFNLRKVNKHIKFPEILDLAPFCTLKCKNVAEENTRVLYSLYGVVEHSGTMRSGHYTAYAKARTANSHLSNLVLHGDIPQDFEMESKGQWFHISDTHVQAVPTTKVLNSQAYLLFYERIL

O=C(CCl)NCc1ccc(Cl)cc1
active: [5] -1.24
inactive: [1] -0.0688 | [2] -0.726 | [3] 0.0877 | [4] 0.0253 | [6] 0.379 | [7] -0.00645 | [8] -0.179 | [9] 0.049 | [10] -0.354
